Assay outcomes deposited in PubChem BioAssay by Broad Institute.
The list is not random: actives were taken first. Their share in the collection is about 2.1%.
STK33 inh = inhibitors of human STK33 kinase; actives 0.44% (n = 27,000); inhibition, % at 12.5 µM; Q9BYT3; ADP-Glo luminescence, MBP substrate; in the data active = inhibition above about 20%
mut p53 react = re-activators of the mutant p53 pathway. AID 624151. actives 1.5% (n = 28,000). SW480 PUMA-promoter luciferase, p53 mutant reactivation. activation, % at 9.98 µM; in the data active = activation above about 52%
ID4 SMM = binds human ID4 protein on microarray | calls only | actives 1.2% (n = 31,000) | small molecule microarray, Flag-ID4 binding, fluorescence F/B; call rule not given here;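 note: a binder raises fluorescence above local background on the spot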
* hit, by the source's call; i = inactive; nt = no result shown; + = active, no number.

SMILES	STK33 inh	mut p53 react	ID4 SMM
C[C@@H]1CN([C@@H](C)CO)C(=O)CCCn2nncc2CO[C@@H]1CN(C)Cc1ccc(Oc2ccccc2)cc1	-2	-13	i
C[C@@H]1CN([C@H](C)CO)C(=O)c2cc(NS(=O)(=O)c3ccc(Cl)cc3)ccc2O[C@@H]1CN(C)C(=O)Nc1ccc2c(c1)OCO2	nt	7	i
Cc1ccc(NC(=O)COc2cc(C)c(Br)c(C)c2)c([N+](=O)[O-])c1	5	11	i
Cc1cc(NC(=O)c2cnn3c(C(F)(F)F)cc(-c4cccs4)nc23)n(-c2ccccc2)n1	6	-11	i
CCN(CC)CCOC(=O)C(Cc1cccc2ccccc12)CC1CCCO1 (stereo unspecified)	4	nt	nt
Cc1ccc(C)c(OCC(=O)Nc2cccc(-c3nnc(-c4ccco4)o3)c2)c1	13	102*	i
O=C(CN1C(=O)c2ccccc2C1=O)Nc1ccc(-c2nc3ccccc3o2)cc1	9	28	i
C[C@@H]1CN([C@@H](C)CO)C(=O)Cc2cc(NC(=O)Cc3ccccc3)ccc2O[C@H]1CN(C)C(=O)Nc1ccccc1	nt	5	+
C[C@@H]1CN([C@H](C)CO)C(=O)Cc2cc(NC(=O)C3CC3)ccc2O[C@@H]1CN(C)C(=O)NC1CCCCC1	1	nt	nt
C[C@@H]1CN([C@H](C)CO)C(=O)c2cc(NC(=O)C3CC3)ccc2O[C@@H]1CN(C)Cc1ccc(Cl)c(Cl)c1	nt	-8	i
COc1cccc2cc(C(=O)Nc3cccc(Cn4cccn4)c3)c(=O)oc12	12	57*	i
Cc1noc(C)c1NC(=O)N(C)C[C@@H]1OCCCC[C@@H](C)Oc2ccc(NS(=O)(=O)c3cccs3)cc2C(=O)N([C@H](C)CO)C[C@H]1C	nt	3	+
COc1ccc2c(C)nc(Nc3nc(C)cc(=O)[nH]3)nc2c1	2	73*	i
C[C@H]1CN([C@@H](C)CO)C(=O)Cc2cc(NC(=O)Cn3cnnn3)ccc2O[C@@H]1CN(C)C(=O)Nc1ccccc1	1	6	i
Cc1[nH]c2ccccc2c1C(=O)CSc1nnc2ccccn12	-4	95*	i
Cc1ccc(NS(=O)(=O)c2cc(C(=O)Nc3ccccc3C(=O)N3CCCC3)ccc2C)c(C)c1	9	-7	i
Cc1ccc2oc(-c3ccc(NC(=O)Cn4c(=O)oc5ccccc54)cc3)nc2c1	5	60*	i
O=[N+]([O-])c1cccc(COc2ccc(-c3cnc4ccccc4n3)cc2)c1	4	63*	i
CCOc1cccc2cc(C(=O)NCc3ccco3)c(=O)oc12	-3	25	i
CNC[C@H]1Oc2ccc(NS(C)(=O)=O)cc2CC(=O)N([C@H](C)CO)C[C@H]1C	-3	-7	i
Nc1nc(SCC(=O)c2ccccc2)nc2sc3c(c12)CCC3	5	113*	i
COc1ccc(OC)c(NC(=O)Nc2cccc(Cn3cccn3)c2)c1	2	12	i
COc1cc(S(=O)(=O)n2nnc3ccccc32)c(OC)cc1Cl	2	6	+
Cc1nnc(SCC(=O)c2c(C)[nH]c3ccccc23)s1	1	49	i
